# Rows were chosen to be rich in hits. Some 2.8% of all compounds tested hit in one or more screens of this group.
# CF NFkB block = inhibitors of cystic fibrosis induced NF-kB; KKLEB NF-kB-GFP reporter, PAF-induced, GFP fluorescence overnight; inhibition, % at 5 µM; 360,000 tested, 0.86% active;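 active = at least 50% inhibition at 5 µM, scaled per plate between neutral and stimulator controls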;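 note: PAF is a Pseudomonas aeruginosa culture filtrate used as stimulus; plate controls were PAF-stimulated DMSO wells for no effect and unstimulated DMSO wells for full effect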
# HIF-2a block = HIF-2a inhibition; 360,000 tested, 0.72% active; inhibition, % at 18.8 µM; AID 624352; 786-0 RCC cells HIF-2a reporter, luciferase luminescence, overnight;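 active = inhibition of the luminescence signal of 40% or more relative to plate controls, in a single-dose primary screen at 18.75 µM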
# KKLEB cytotox = reduces viability of KKLEB cystic fibrosis airway cells; KKLEB CF airway cells viability, ATPlite luminescence, overnight; active compounds read low; cells stimulated with P. aeruginosa culture filtrate; activity change (cytotoxicity), % at 5 µM; 360,000 tested, 0.36% active; AID 602141;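 active = corrected activity change at or below -50% at 5 µM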
# Peg3 prom inh = Peg3 promoter activity inhibition | AID 588405 | HeLa PEG-Prom luciferase reporter, luminescence, overnight | inhibition, % at 20 µM | 360,000 tested, 1.7% active;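 active = inhibition of at least 50% at 20 µM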
# Shn3 3UTR inh = reduces Shn3 3'UTR luciferase signal in osteoblasts; Clone20 osteoblast Shn3 3'UTR firefly luciferase, 24 h; inhibition, % at 12.5 µM; 360,000 tested, 0.52% active; AID 588674;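 active = mean inhibition of at least 75% with every replicate also reaching 75%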;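 note: 0% = median of neutral control wells and 100% = pilot-screen positive control compound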
# MITF TRPM1 inh = inhibitors of MITF-driven TRPM1 promoter in melanoma cells; AID 488899; inhibition, % at 12.5 µM; 330,000 tested, 0.83% active; SK-MEL-5 TRPM1 promoter luciferase, 24 h;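 active = mean inhibition across replicates of 60% or more, whatever share of single replicates reaches that level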
# Mdm2-MdmX confirm = confirmation of inhibitors of human Mdm2/MdmX interaction, set 2. shares compounds with HIF-2a block. SaOS-2 split-luciferase Mdm2/MdmX complementation, luminescence. inhibition, % at 8 µM. 740 tested, 99% active;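 active = mean inhibition of the luminescence signal across two replicates at or above 26 percent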
# Target sequence (O15151 whole entry, looked up): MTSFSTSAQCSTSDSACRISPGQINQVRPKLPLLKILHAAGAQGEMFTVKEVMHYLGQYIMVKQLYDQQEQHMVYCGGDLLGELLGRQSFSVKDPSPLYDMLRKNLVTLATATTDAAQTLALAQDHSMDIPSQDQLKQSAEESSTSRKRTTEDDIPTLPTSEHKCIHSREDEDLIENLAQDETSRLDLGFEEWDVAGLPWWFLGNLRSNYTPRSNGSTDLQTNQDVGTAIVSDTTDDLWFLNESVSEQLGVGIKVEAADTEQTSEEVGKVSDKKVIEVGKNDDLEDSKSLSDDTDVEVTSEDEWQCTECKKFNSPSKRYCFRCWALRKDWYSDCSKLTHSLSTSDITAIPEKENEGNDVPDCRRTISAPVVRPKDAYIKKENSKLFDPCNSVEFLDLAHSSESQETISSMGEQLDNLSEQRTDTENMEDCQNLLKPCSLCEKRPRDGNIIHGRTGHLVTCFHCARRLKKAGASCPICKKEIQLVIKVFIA
# Target sequence (Q00987 whole entry, looked up): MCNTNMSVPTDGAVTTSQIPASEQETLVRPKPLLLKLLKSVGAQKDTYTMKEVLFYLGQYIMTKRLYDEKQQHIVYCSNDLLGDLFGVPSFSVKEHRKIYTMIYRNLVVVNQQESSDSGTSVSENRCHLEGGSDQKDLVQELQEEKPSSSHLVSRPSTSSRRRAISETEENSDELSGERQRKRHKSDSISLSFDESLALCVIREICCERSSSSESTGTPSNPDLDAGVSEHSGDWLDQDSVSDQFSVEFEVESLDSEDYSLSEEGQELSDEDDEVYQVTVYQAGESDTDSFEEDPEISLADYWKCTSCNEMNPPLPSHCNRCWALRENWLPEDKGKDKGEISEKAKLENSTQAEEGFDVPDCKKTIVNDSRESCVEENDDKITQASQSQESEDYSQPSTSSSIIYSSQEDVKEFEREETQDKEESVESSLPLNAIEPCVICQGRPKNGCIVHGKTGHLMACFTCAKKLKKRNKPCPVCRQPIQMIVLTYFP
# HIF-2a inh conf = confirmation of HIF-2a inhibitors; inhibition, % at 18.8 µM; shares compounds with HIF-2a block; AID 651580; 786-0 RCC cells, HIF-2a luciferase reporter luminescence, overnight; 1,800 tested, 56% active;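 active = mean inhibition across four replicates of at least 40 percent at the single tested concentration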
# HIF-1a cs = HIF-1a inhibition counter-screen for HIF-2a hits. inhibition, % at 18.8 µM. shares compounds with HIF-2a block. MiaPaCa-2 HIF-1a luciferase reporter, desferoxamine, overnight. 1,800 tested, 72% active;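 active = mean inhibition of the reporter signal across four replicates at the single tested dose of 50% or more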
# * = called active by the depositor; / = not tested or not shown.
SMILES,CF NFkB block,HIF-2a block,KKLEB cytotox,Peg3 prom inh,Shn3 3UTR inh,MITF TRPM1 inh,HIF-2a inh conf,HIF-1a cs,others
CN(Cc1c(C(=O)N/N=C/c2cccc(O)c2)nnn1-c1nonc1N)C1CCCCC1,10.7,7.4,2.5,17.4,-1.1,7.5,/,/,
O=C1CCCCCN1Sc1ccccc1,12.4,44.3*,-5.0,14.3,1.0,10.0,30.8,8.4,
CCN(CC)C(=O)c1[nH]cnc1C(=O)NCc1ccc(CNC(=O)OC(C)(C)C)cc1,-11.8,11.3,-2.9,2.3,1.2,-10.4,/,/,
Nc1c(C(=O)OCC(=O)Nc2cccc([N+](=O)[O-])c2)[nH]c(=O)[nH]c1=O,-14.6,15.0,6.1,-2.5,-30.3,6.2,/,/,
COc1ccccc1-c1ccc2c(c1)C(C)(Cc1ccc(Cl)c(Cl)c1)C(=O)N2 (stereo not given),37.6,-20.6,2.1,13.7,-22.4,/,/,/,
O=C(/C=C1\C(=O)Nc2ccccc21)/C=C1\C(=O)Nc2ccccc21,8.1,39.0,-4.3,25.7,80.7,45.7,/,/,
CC(SC#N)C(=O)C12CC3CC(CC(C3)C1)C2 (stereo not given),43.9,46.1*,-22.0,35.8,2.2,5.7,23.8,12.1,
C[C@H]1CN([C@@H](C)CO)C(=O)c2cc(NC(=O)NC3CCCCC3)ccc2O[C@H]1CN(C)C(=O)Nc1ccc(C(F)(F)F)cc1,-6.2,15.2,-19.2,11.1,15.5,12.2,/,/,
Cc1ccccc1SCC(=O)NCC1(N2CCCCC2)CCCCC1,-29.5,0.5,11.2,-12.3,24.7,/,/,/,
O=C(CCCOc1ccc(Cl)cc1Cl)NCCc1ccccn1,3.2,58.9*,-4.3,33.5,-27.6,1.3,57.3*,79.7*,
COc1cc(F)ccc1-c1csc(C(O)c2ccccc2)n1 (stereo not given),-14.0,-61.5,-15.8,-40.7,8.5,/,/,/,
O=C(Nc1cc(Cl)cc2c1-c1ccc(Cl)cc1C2O)C(Cl)Cl (stereo not given),-62.9,45.4*,7.9,95.3*,49.5,0.2,-78.7,72.5*,
Cc1cccc(-c2nnc(SCCC(=O)N3CCOCC3)o2)c1,-11.3,49.5*,3.7,13.6,-19.9,7.1,53.0*,29.5,
Nc1[nH]nc2nc(N3CCCC3)nc(-c3ccccc3)c12,14.3,18.3,-6.6,5.1,-15.9,10.6,/,/,
CCOc1cnn(-c2cc(Oc3ccc(C)cc3)ncn2)c(=O)c1Cl,8.1,-8.9,-3.9,-4.5,-4.1,5.9,/,/,
O=C(c1cnn(-c2ccccc2)c1)c1cc(Br)ccc1O,10.4,-11.7,0.0,-36.6,-31.9,/,/,/,
Nc1ccc(-c2nc3c(Cl)cc(N)cc3[nH]2)cc1,-5.4,88.0*,-3.5,12.2,68.4,75.6*,95.7*,84.8*,
CCc1ccc(N2C=C(C(=O)OC)C(c3ccc(OC)cc3)C(C#N)=C2N)cc1 (stereo not given),/,53.1*,/,/,/,/,73.9*,98.8*,
COc1ccc(NC(=O)CSc2nnc(-c3cccc(O)c3)o2)cc1,-20.2,-136.1,-3.8,-204.1,-6.2,-18.8,/,/,
Cc1c(C(=O)NCC2CCCO2)oc2ccc(S(=O)(=O)N3CC(C)CC(C)C3)cc12 (stereo not given),-19.3,39.3*,-6.3,27.1,16.3,/,7.7,57.2*,
CCCc1cc(=O)oc2c(C)c3occ(C)c3cc12,-23.8,13.2,-11.7,25.1,20.3,8.0,/,/,
O=C(Nc1ccc(OCc2ccccc2Cl)cc1)c1cccnc1,6.6,47.6*,-3.2,7.5,41.4,31.3,83.1*,88.9*,
Cc1cc2nc(Sc3c([N+](=O)[O-])nc(C)n3Cc3ccccc3)[nH]c2cc1C,43.7,52.9*,-12.9,32.5,-40.7,9.2,16.5,31.5,
CC(=O)N(C)C1=C(N2CCOCC2)C(=O)c2ccccc2C1=O,37.6,-25.9,-11.0,82.8*,77.5,88.6*,/,/,Mdm2-MdmX confirm=75.2*

# Source: PubChem (several laboratories)
